The values below come from PubChem BioAssay (NCATS).

Inconclusive results are not listed. Entries that show only a call come without a potency. The source made the active and inactive calls. Calls come from the whole dose curve; as a rule, active = well fitted inhibition curve with a large enough effect; inconclusive = small, poorly fitted or top-dose-only effect; inactive = no such curve, though single readings can be large or run the other way.
Potency is the fitted concentration of half-maximal effect.

Glutaminase kidney isoform, mitochondrial (Homo sapiens), sequence (O94925 whole entry, looked up, canonical isoform): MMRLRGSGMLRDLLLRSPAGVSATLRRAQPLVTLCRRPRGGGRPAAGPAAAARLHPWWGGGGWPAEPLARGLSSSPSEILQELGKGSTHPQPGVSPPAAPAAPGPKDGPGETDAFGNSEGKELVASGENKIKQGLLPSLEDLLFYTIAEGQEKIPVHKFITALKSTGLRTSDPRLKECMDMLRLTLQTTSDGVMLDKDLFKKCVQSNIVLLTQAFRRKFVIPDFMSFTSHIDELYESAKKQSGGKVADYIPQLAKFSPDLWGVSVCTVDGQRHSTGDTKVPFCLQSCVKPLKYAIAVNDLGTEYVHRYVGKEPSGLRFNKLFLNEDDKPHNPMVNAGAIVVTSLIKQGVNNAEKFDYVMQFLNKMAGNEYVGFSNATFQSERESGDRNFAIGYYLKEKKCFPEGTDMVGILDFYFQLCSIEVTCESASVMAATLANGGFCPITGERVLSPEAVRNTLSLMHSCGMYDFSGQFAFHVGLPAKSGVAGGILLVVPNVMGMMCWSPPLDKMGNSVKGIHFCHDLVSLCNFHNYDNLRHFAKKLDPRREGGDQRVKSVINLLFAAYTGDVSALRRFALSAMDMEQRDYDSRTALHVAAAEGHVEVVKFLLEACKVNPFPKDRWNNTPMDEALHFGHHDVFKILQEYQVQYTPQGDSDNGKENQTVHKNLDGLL

The experiment addresses Glutaminase kidney isoform, mitochondrial (Homo sapiens) (UniProt O94925). In words: qHTS for Inhibitors of Glutaminase (GLS): LOPAC Validation (AID 624146). Note: nearly all actives have a fitted effect of over 60% in size. The following applies: glutaminase enzyme activity inhibition; series mostly up to 46.1 µM. From the text: Glutaminase (GLS) catalyzes the hydrolysis of glutamine into glutamate and ammonia. It plays a critical role in glutaminolysis, which is an important energy source for proliferating cells. It was shown that c-Myc, an oncogenic transcription factor known to regulate microRNAs and to stimulate cell proliferation, increases glutamine metabolism by stimulating the expression of GLS via direct suppression of miR23a and miR23b.
GLS is also thought to play a pathogenic role on HAD using a human HIV-1 infected macrophage system. […] GLS inhibition limits glutamate release and provides neuroprotection against HIV-1 infected macrophages.
The overall goal of this project is to identify small molecule inhibitors of GLS through quantitative high throughput screening (qHTS) of the MLSMR. A validated potent and selective inhibitor can be used as a tool molecule to further study the pharmacology of its target as well as explore its potential therapeutic application in cancer and inflammatory neurological disorders, such as HIV1-associated dementia (HAD) and multiple sclerosis.
NIH Chemical Genomics Center [NCGC]
NIH Molecular Libraries Probe Centers Network [MLPCN]
Assay Submitter (PI): Barbara S. Slusher, Johns Hopkins University
Three 3 uL of hKGA is dispensed into black well 1536-well plates in 45 mM KH2PO4 (pH 8.2), 0.02% Tween-20. Then 23 nL of compounds are added through pin tool transfer. To this, 1 uL of 1mM L-Glutamine and 1 uL of a solution of L-Glutamateoxidase, HRP, Amplex red are added. Plate is centrifuged for 25 sec before an initial fluorescence read is obtained on the ViewLux, after 30 min of RT incubation, the final read is taken on the ViewLux.
Background: In qHTS, concentration-response curves come from the screen itself.
Consider `O=Nc1ccc2oc(=O)ccc2c1`, for which the Potency was 10 µM (active).

Consider `N=C(N)SCCc1ccc(CCSC(=N)N)cc1`, for which the Potency entry is “inactive”.

Take `COc1ccccc1N1CCN(CCN(C(=O)c2ccc(I)cc2)c2ccccn2)CC1`: the Potency entry is “inactive”.

Regarding `O=C(Nc1ccccc1)c1cc([N+](=O)[O-])ccc1Cl`, the Potency result was “inactive”.

`Nc1ncnc2c1ncn2[C@@H]1O[C@H](COP(=O)(O)CP(=O)(O)OP(=O)(O)O)[C@@H](O)[C@H]1O`: the Potency result was “inactive”.

For `CNc1ncnc2c1ncn2[C@@H]1O[C@H](CO)[C@@H](O)[C@H]1O`, the Potency result is “inactive”.

On to `C[N+]1(C)C2CC(OC(=O)[C@H](CO)c3ccccc3)CC1C1OC12` (stereo not given in full), for which the Potency result is “inactive”.

`CCc1c(C(=O)NCCc2ccc(N3CCCCC3)cc2)[nH]c2ccc(Cl)cc12`: the Potency entry was “inactive”.

Turning to `C[C@@H](CN1CCC(Cc2ccccc2)CC1)[C@@H](O)c1ccc(O)cc1`, the Potency result was “inactive”.

`Clc1ccc(N2CCN(Cc3c[nH]c4ncccc34)CC2)cc1`: the Potency result was “inactive”.

Take `Cc1ccc(O)c(N=Nc2ccccc2)n1`: the Potency entry was “inactive”.

Regarding `N.N.N.N.N.N.N.N.N.N.N.N.N.N.O.O.[Ru+4].[Ru+5].[Ru+5]`, the Potency entry is “inactive”.

As for `Nc1ncnc2c1c(I)cn2[C@@H]1C[C@H](N)[C@@H](O)[C@H]1O`, the Potency result was “inactive”.

As for `CCCN(CC1CC1)c1nc(C)nc(Nc2c(Cl)cc(Cl)cc2Cl)c1Cl`, the Potency result is “inactive”.

Consider `CC(C)(C)c1ccc(S(=O)(=O)/C=C/C#N)cc1`, for which the Potency is 7.08 µM (active).

As for `NC(N)=NC(=O)c1nc(Cl)c(N2CCCCCC2)nc1N`, the Potency entry was “inactive”.

Regarding `C[N+]1(C)CCC(OC(=O)C(c2ccccc2)c2ccccc2)CC1`, the Potency result is “inactive”.

`N.N.O=C(O)C1(C(=O)O)CCC1.[Pt]`: the Potency entry was “inactive”.

For the compound `O=C(/C=C/c1ccc(O)c(O)c1)OCCc1ccccc1`, the Potency is 0.891 µM (active).

`CC(C)Cc1ccc([C@H](C)C(=O)O)cc1`: the Potency result is “inactive”.

Consider `O=C(O)c1cc(=O)c2ccccc2[nH]1`, for which the Potency entry was “inactive”.

`C[C@@H](NC(=O)/C(C#N)=C/c1ccc(O)c(O)c1)c1ccccc1`: the Potency is 1 µM (active).

Consider `CC(C)NCC(O)COc1cccc2ccccc12` (stereo not given), for which the Potency entry was “inactive”.

As for `COc1ccc(NC(=O)/C=C/c2ccc(Cl)cc2)cc1`, the Potency entry is “inactive”.

As for `NCCCCCCCCCCN`, the Potency entry is “inactive”.

For `NC[C@@H]1O[C@H](C23CC4CC(CC(C4)C2)C3)Cc2c1ccc(O)c2O`, the Potency entry was “inactive”.

Take `NCCCS(=O)(=O)O`: the Potency result is “inactive”.

With `NC(CCCP(=O)(O)O)C(=O)O` (stereo not given), the Potency result was “inactive”.

As to `NC(=O)C1=CN(C2OC(COP(=O)(O)OP(=O)(O)OC[C@H]3O[C@@H](n4cnc5c(N)ncnc54)[C@H](OP(=O)(O)O)[C@@H]3O)C(O)C2O)C=CC1` (stereo not given in full), the Potency entry is “inactive”.

`OCC1O[C@H](O)C(Cl)C(O)C1O` (stereo not given in full): the Potency result was “inactive”.

Regarding `CN1C2CC(OC(=O)[C@H](CO)c3ccccc3)CC1C1OC12` (stereo not given in full), the Potency entry was “inactive”.

In the case of `COC1=C(OC)C(=O)c2ccccc2C1=O`, the Potency is 10 µM (active).

Turning to `CSc1nc(N)c2ncn([C@@H]3O[C@H](COP(=O)(O)OP(=O)(O)OP(=O)(O)O)[C@@H](O)[C@H]3O)c2n1`, the Potency entry was “inactive”.

For the compound `O=c1[nH]c2cc([N+](=O)[O-])c([N+](=O)[O-])cc2[nH]c1=O`, the Potency entry was “inactive”.

`CCCCC/C=C\CC(O)/C=C/c1cccc(CC(O)CCCCO)n1` (stereo not given): the Potency result was “inactive”.

Regarding `C=C[C@H]1CN2CC[C@@H]1C[C@@H]2[C@@H](O)c1ccnc2ccc(OC)cc12`, the Potency entry is “inactive”.

Regarding `NC(=S)c1ccc[n+]([C@@H]2O[C@@H](COP(=O)([O-])OP(=O)(O)OC[C@H]3O[C@@H](n4cnc5c(N)ncnc54)[C@H](OP(=O)(O)O)[C@@H]3O)C(O)C2O)c1` (stereo not given in full), the Potency entry was “inactive”.

For the compound `OC[C@H]1O[C@@H](n2cnc3c(Nc4ccccc4)ncnc32)[C@H](O)[C@@H]1O`, the Potency result is “inactive”.

Consider `COc1cccc(C(=O)NCCN2CCN(c3ccc(Cl)cc3)CC2)c1`, for which the Potency entry is “inactive”.

As for `Oc1cc2c(cc1O)CN(C(=S)NCCc1ccc(Cl)cc1)CCC2`, the Potency is 2.24 µM (active).
